From PubChem
Shown are actives, neighbours in structure and some others; about 6.5% of the full set was active somewhere.
TGFb SMAD3 inh = blocks TGF-b signaling. AID 588855. HepG2 CAGA-GFP TGF-b/SMAD3 reporter, GFP fluorescence, 18 h; TGF-beta stimulated, 500 pg/mL final. actives 1.2% (n = 410,000). Potency, µM (series often up to 46.1 µM), usual class: inhibitors; note: nearly all actives have a fitted effect of over 65% in size
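Inhibition was scored as loss of TGF-beta-induced (500 pg/mL final, 18 hours, 37 degrees C) GFP in HEPG2 cells carrying a CAGA-GFP reporter, in DMEM with 1% FBS. Well GFP was summed per cell; Activity was normalised to unstimulated and stimulated DMSO wells, then concentration-response fitting.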
HepG2 tox-1 = kills HepG2 cells in TGF-b inhibitor counter-screen; Potency, µM (highest dose often 46.1 µM), usual class: cytotoxic; HepG2 CAGA-GFP viability, ATP luminescence, 18 h; actives 0.76% (n = 410,000)
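HepG2 CAGA-GFP cells (1000/well, DMEM with 1% FBS) received compound, then TGF-beta at 500 pg/mL final, and were incubated 18 hours at 37 degrees C. Viability was read by CellTiter-Glo luminescence. Media-only wells were set as complete cell-killing and DMSO as no toxicity.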
IL-1B inflam inh = blocks inflammasome-driven IL-1 beta release. actives 4.7% (n = 360,000). activity change, % at 57.5 µM. THP-1 LPS/ATP IL-1B secretion, AlphaLISA, 16 h; stronger effect = lower value; in the data active = activity change below about -50%; inconclusive = mostly about -30% to -49%
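THP-1 cells pretreated 1 hr with compounds (up to 57.5 uM final), then stimulated with LPS (250 ng/mL final) plus ATP (1.25 mM final); secreted IL-1B measured by AlphaLISA after 16 hr, decreased signal indicating inhibition.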
HT1080-NT tox = kills 2HG-producing HT-1080-NT fibrosarcoma cells | actives 1.6% (n = 360,000) | Potency, µM (doses to about 46.1 µM), hits mostly cytotoxic | AID 686970 | HT-1080-NT fibrosarcoma viability, CellTiter-Glo ATP luminescence, 48 h;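 note: NT is the 2HG producing partner of a matched IDH1 knockdown line; nearly all actives have a fitted effect of over 55% in size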
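A 48-hour cytotoxicity screen used HT-1080-NT cells plated 2 hours before compound delivery. ATP-based CellTiter-Glo luminescence measured viability, normalized to DMSO and no-cell controls.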
Giardia kill = kills Giardia lamblia. Giardia lamblia trophozoite viability. activity change, % at 7.66 µM, hits read low. actives 0.15% (n = 340,000); in the data active = activity change below about -80%; inconclusive = between about -30% and that limit;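 note: parasites exposed to compound for two days anaerobically before the ATP read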
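Trophozoites 100 cells/well + cpd; 48 hrs, 37 deg C, anaerobic. ATPLite 1-Step added, 15-30 min RT, luminescence read (ATP-based viability).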
HT1080 IDH1KD tx = HT-1080 IDH1 knockdown cell toxicity (counter line) | HT-1080 IDH1 knockdown viability, ATP luminescence, 48 h | actives 2% (n = 360,000) | Potency, µM (top dose mostly 46.1 µM), hits mostly cytotoxic
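HT-1080-IDH1KD cells (IDH1 knocked down), 750/well in RPMI with 5% FBS, treated with compound 48 h at 37 degrees C. Viability by CellTiter-Glo luminescence, normalised to DMSO and no-cell wells; concentration-response curves classed.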
TGFb confirm = confirmation of TGF-b signaling inhibitors in HepG2 reporter cells; shares compounds with TGFb SMAD3 inh; HepG2 CAGA-GFP TGF-b reporter, GFP fluorescence, 18 h; cells stimulated with TGF-beta, 500 pg/mL; Potency, µM (top dose mostly 46.1 µM), usual class: inhibitors; actives 63% (n = 1,600); note: nearly all actives have a fitted effect of over 65% in size
HepG2 tox-2 = toxic to HepG2 cells in TGF-b counterscreen. shares compounds with TGFb SMAD3 inh. HepG2 CAGA-GFP viability, ATP luminescence, 18 h; cells stimulated with TGF-beta, 500 pg/mL. Potency, µM (series often up to 46.1 µM), actives largely listed as inhibitors. actives 27% (n = 1,600). AID 720535; note: nearly all actives have a fitted effect of over 70% in size
TGFb CCL64 inh = blocks TGF-b signaling in CCL64 reporter cells; actives 41% (n = 1,600); shares compounds with TGFb SMAD3 inh; AID 720536; CCL64 CAGA-GFP reporter, TGF-b stimulated, GFP fluorescence, 18 h; Potency, µM (titrated, usually from 46.1 µM), usual class: inhibitors; note: nearly all actives have a fitted effect of over 65% in size
TGFb COP inh = TGF-b inhibition validated with COP promoter | shares compounds with TGFb SMAD3 inh | HepG2 COP-GFP TGF-b reporter, GFP fluorescence, 18 h; cells stimulated by added recombinant TGF-beta | Potency, µM (highest dose often 46.1 µM), actives largely listed as inhibitors | actives 3% (n = 1,600) | AID 720537; note: nearly all actives have a fitted effect of over 70% in size
Numbers stand for hits; – = inactive; ? = inconclusive; · = not tested or not shown; [ ] = remark or other dose. Unless noted, calls come from the whole dose curve; as a rule, active = well fitted curve in the direction sought with a large enough effect; inconclusive = small, poorly fitted or top-dose-only effect, or another doubt; inactive = no such curve, though single readings can be large; an effect the other way counts as inactive or inconclusive.

SMILES	TGFb SMAD3 inh	HepG2 tox-1	IL-1B inflam inh	HT1080-NT tox	Giardia kill	HT1080 IDH1KD tx	TGFb confirm	HepG2 tox-2	TGFb CCL64 inh	TGFb COP inh
CCOCCCn1c(=N)c(C(=O)NC2CCCC2)cc2c(=O)n3cc(C)ccc3nc21	–	–	·	·	·	·	·	·	·	·
COC(=O)c1ccc([C@H]2Nc3ccc(S(=O)(=O)Nc4cccc(C)c4)cc3[C@H]3C=CC[C@H]32)cc1	6.31µM	–	·	·	·	·	·	·	·	·
O=C(CN1C(=O)/C(=C2/SC(=S)N(CCS(=O)(=O)O)C2=O)c2ccccc21)Nc1cccc(Br)c1	–	–	–	–	–	–	·	·	·	·
CCCc1cc(-c2[nH]ncc2-c2ccc(C(=O)OCC)o2)c(O)cc1O	10µM	20µM	-84	?	–	?	–	–	?	–
COc1ccc(OCCN2CCC(C(=O)NC(c3ccccn3)c3ccccc3OC)CC2)cc1 (stereo unspecified)	–	–	–	–	·	–	·	·	·	·
COc1ccc(C)cc1NC(=O)c1ccccc1NS(=O)(=O)c1ccc(Cl)s1	5µM	–	?	?	–	16µM	12µM	?	6.5µM	–
CC1(C)Cc2c(cnn2-c2ccccc2)-c2c1c1ccccc1n2CC(O)CBr (stereo unspecified)	?	–	–	?	–	–[9.24 µM]	?	–	?	–
O=C(OCc1ccccc1)c1ccc(NCc2cc(O)ccc2O)cc1	10µM	–	-76	9.2µM	–	5.8µM	5.2µM	16µM	2.1µM	–
Cc1ccc(NC(=O)c2ccc([N+](=O)[O-])s2)cc1S(=O)(=O)N1CCOCC1	7.1µM	–	–	?	?	21µM	6.5µM	?	?	–
O=C(C[C@@H]1C/C=C\C[C@@H](Cc2ccc(F)cc2)C(=O)OC[C@@H](Cc2ccccc2)NC1=O)N[C@H](CO)Cc1ccccc1	?	–	–	–	–	–	–	–	–	–
COc1ccc(C(CNC(=O)c2oc3ccc(OC)cc3c2C)N2CCCC2)cc1 (stereo unspecified)	?	–	?	?	–	–	?	?	–	–
CS(=O)(=O)N1CCN(c2ccc(NC(=O)c3ccc([N+](=O)[O-])o3)cc2)CC1	4µM	5.6µM	-97	?	-81	?	2.9µM	15µM	?	–
Cc1cccc(CN2CCCC(C(=O)c3ccc4c5c(cccc35)CC4)C2)n1 (stereo unspecified)	10µM	–	–	?	–	?	?	?	?	–
Cc1ccc(/C=N/Nc2ccccn2)s1	?	–	–	–	–	–	·	·	·	·
Cc1nnc(Sc2cc(NCCCO)c([N+](=O)[O-])c3nonc23)s1	5µM	–	-105	16µM	–	16µM	4.6µM	23µM	3.3µM	?
CN(C)c1ccc(N=Cc2cccn2C)cc1	?	–	–	?	–	?	·	·	·	·
O=C(Nc1ccc(Cl)cc1)/C(=C/c1cccc(O)c1)c1nc2ccccc2s1	2.8µM	–	-101	4.6µM	–	4.1µM	8.2µM	13µM	4.1µM	–
Cc1cc(Cl)ccc1OCC(=O)OCC(=O)Nc1cccnc1Cl	–	–	–	–	–	–	·	·	·	·
Nn1c(SCC(=O)Nc2c(F)cc(F)cc2Br)nnc1C1CCCCC1	–	–	–	–	–	–	·	·	·	·
CC(C)C[C@@H](CN1CCC[C@@H]1CN1C(=S)NC[C@@H]1Cc1ccc(O)cc1)N1C[C@H](Cc2ccc(O)cc2)N(CC2CCCCC2)C1=S	7.1µM	–	-80	23µM	·	?	16µM	?	5.8µM	?
Cc1cc([N+](=O)[O-])ccc1NC(=O)C[n+]1ccc(N(C)C)cc1	–	–	–	–	–	–	·	·	·	·
N=c1n(CC(=O)c2ccc([N+](=O)[O-])cc2)c2ccccc2n1Cc1ccccc1	–	–	-106	–	–	–	·	·	·	·
Cc1ccc(CNc2nc(N)c([N+](=O)[O-])c(Nc3ccc(F)cc3)n2)cc1	–	–	–	–	–	–	·	·	·	·
O=C(c1cc(COc2ccc(F)cc2F)on1)N1C[C@H]2CC[C@H]1C2	–	–	–	–	–	–	·	·	·	·
CC(=O)Nc1cccc(-c2ccnc3c2CC(C(=O)Nc2ccc(Cl)cc2)O3)c1 (stereo unspecified)	–	–	?	?	·	21µM	·	·	·	·
SMILES	TGFb SMAD3 inh	HepG2 tox-1	IL-1B inflam inh	HT1080-NT tox	Giardia kill	HT1080 IDH1KD tx	TGFb confirm	HepG2 tox-2	TGFb CCL64 inh	TGFb COP inh
Cc1ccc(S(=O)(=O)c2ccc([N+](=O)[O-])cn2)cc1	2.8µM	7.1µM	-105	2.6µM	–	4.6µM	3.3µM	2.9µM	3.3µM	5.2µM
CCCCCCCN(c1ccccc1)[C@@H]1C[C@H]2CCCC(=O)N3CC[C@@H](C1)[C@@H]23	10µM	11µM	-108	–	–	–	?	?	21µM	21µM
O=S(=O)(NN=Cc1cccc(Cl)c1)c1ccccc1	–	–	–	–	·	–	·	·	·	·
CCOC(=O)C1CCCN(C(=O)Cn2c(=O)cc(C)c3c(C)nn(C)c32)C1 (stereo unspecified)	?	–	·	·	·	·	·	·	·	·
COc1ccc(-c2ccc(C(=O)Nc3cccc(NS(C)(=O)=O)c3)c3occc23)c(C)c1	16µM	–	–	?	·	?	10µM	?	23µM	–
CC1Cc2ccccc2N1C(=O)COC(=O)c1cc(Br)ccc1O (stereo unspecified)	–	–	–	–	–	–	·	·	·	·
CC(C)C(=O)Nc1cccc(NC(=O)c2cccnc2)c1	–	–	–	–	–	–	·	·	·	·
